Source: PubChem BioAssay AID463173 (ICCB-Longwood Screening Facility, Harvard Medical School, 2010)
Out of some 52,000 compounds screened, about 1,700 (3.3%) were called active. The list comes from a sample in which actives are over-represented; it also holds similar structures and randomly drawn compounds. Unmarked numbers belong to inactive results. No stated cut-off is given here; in the data, active means survival mostly below about 52% (no sharp cut-off); inactive means mostly above about 56%.

Tested on: Wild type
Assay: S. aureus survival, RN4220 and DeltatarO strains – OD600, teichoic acid synthesis inhibitors, primary screen (AID 463173)
Conditions: S. aureus RN4220 wild type/DeltatarO growth, OD600, 18 h, stronger effect = lower value, screened at 18.75 µg/mL (by protocol)

SMILES | survival
Cc1ccc(OCc2nc3ccccc3n2CC(C)C)cc1 | -1% (active)
Cc1ccc(N2CC(c3nc4ccccc4n3CCC3CCCCC3)CC2=O)cc1 (configuration not stated) | 80%
COC(=O)c1cc2occc2n1Cc1nc(-c2ccc(C)cc2)oc1C | 48%
Cc1cc(C)n(-c2nc3cc(Cl)ccc3nc2N2CCN(c3cccc(C)c3C)CC2)n1 | -1% (active)
CCn1c(Cc2ccccc2)nnc1SCC(=O)N1CCCCC1C (configuration not stated) | 116%
CCN(C(=O)Cn1ncc2c(=O)oc3ccc(C)cc3c21)c1cc(OC)ccc1OC | 86%
O=C(C1CCN(c2nc3ccccc3[nH]2)CC1)N1CCN(c2cccc(Cl)c2)CC1 | 0% (active)
COc1ccc(Cn2c(SC)nc3ccccc32)cc1 | 108%
Cc1ccc(CN2C(=O)C(O)(CC(=O)c3ccc(C)cc3)c3ccccc32)cc1 (configuration not stated) | 66%
O=C(Nc1ccc(-c2nc3ccccc3s2)c(O)c1)c1ccc(Br)cc1 | 85%
CCN(CC)CCNC(=O)c1ccc2c(=O)n3nc(Nc4cccc(Cl)c4C)sc3nc2c1 | 153%
Cc1cc(C)cc(C(=O)N(Cc2nc(-c3ccc(Cl)cc3)no2)C(C)C)c1 | 17%
CCOCCc1nnc(NC(=O)C(=O)c2cc(C)n(-c3ccc(C)cc3C)c2C)s1 | 85%
CCOC(=O)c1cnc2c(C)cc(C)cc2c1NCCc1ccc(OC)c(OC)c1 | 75%
CCc1ccc(NC(=O)C2CCN(c3nn4cc(-c5ccc(OC)cc5)nc4s3)CC2)cc1 | 71%
Cc1ccc(Cl)cc1N1CCN(C(=O)C2CCN(S(=O)(=O)c3ccc4c(c3)oc(=O)n4C)CC2)CC1 | 66%
O=C(NCc1cccnc1)c1cn(C2CC2)c2cc(N3CCN(C(=O)c4cccc(Cl)c4)CC3)c(F)cc2c1=O | 0% (active)
Cc1ccc(Cl)cc1NC(=O)Nc1cccc(OCc2cc(=O)n3ccccc3n2)c1 | 64%
CCc1ccccc1NC(=O)CN(c1cccc(C)c1C)S(C)(=O)=O | 72%
CCC(Oc1ccccc1-c1nnc(-c2ccccc2)o1)C(=O)Nc1ccc(C(C)=O)cc1 (configuration not stated) | 118%
Cc1nn(-c2ccccc2)c2sc(C(=O)Nc3ccc(Br)cc3)cc12 | 52%
COC(=O)c1cc2oc3ccccc3c2n1Cc1ccccc1Cl | 60%
O=C(Nc1ccc(C(=O)OCc2cc(=O)n3nc(C4CC4)sc3n2)cc1)c1ccccc1 | 70%

SMILES | survival
Cc1ccc(-c2nc(S(=O)(=O)c3ccc(C)cc3)c(N3CCN(c4ccccc4)CC3)o2)cc1 | 104%
Cc1nn(C(=O)c2ccccc2F)c(C)c1S(=O)(=O)N1CCOCC1 | 66%
COC(=O)/C=C1/C(=O)N(C(C)=O)c2ccccc21 | 108%
COc1ccc(CCC(=O)NC2CC(=O)N(c3ccccc3)C2)cc1 (configuration not stated) | 131%
CCc1ccc(NC(=O)Cn2cnc3sc(C)c(S(=O)(=O)N4CCN(c5ccccc5OC)CC4)c3c2=O)cc1 | 138%
CCOC(=O)c1ccccc1NS(=O)(=O)c1c(-c2ccc(C)cc2)csc1C(=O)OC | 134%
c1ccc(-c2nc(N3CCCCC3)c3ccccc3n2)cc1 | 130%
Cn1cnc(S(=O)(=O)N2CCC(C(=O)NCc3ccccc3Cl)CC2)c1 | 128%
Cc1nc2c(C(=O)NCCc3ccc(Cl)cc3)cnn2c(C)c1Cc1c(F)cccc1Cl | 59%
Cc1ccc(NC(=O)Cn2c(=O)ccc3cc(S(=O)(=O)N4CCC(C)CC4)ccc32)cc1Cl | 88%
C/C=C/C(=O)N1CCCC(c2nc(-c3cccc(OC)c3)no2)C1 (configuration not stated) | 95%
O=C(Nc1cc(-c2nc3ccccc3o2)ccc1Cl)c1cccc2c(Cl)cccc12 | 64%
CCOc1ccc(-c2nc(SCC(=O)Nc3ccc4c(c3)OCO4)c(-c3ccc(F)cc3)[nH]2)cc1 | 98%
CCN1CCN(c2cc(C)c3cc(NC(=O)/C=C/c4cccc(OC)c4OC)ccc3n2)CC1 | 83%
COc1cccc(CC(=O)Nc2ccc(-c3nc4ccccc4s3)cc2)c1 | -3% (active)
O=C(c1cc(-c2ccccc2)on1)N1CCCc2ccccc21 | 114%
COc1ccc2c(Sc3ccc(Cl)cc3)c(C(=O)NCCCN3CCCCC3)[nH]c2c1 | -1% (active)
Cc1ccc(NC(=O)CN2C(=O)C(c3ccc(F)cc3)=NC2(C)C)c(C)c1 | 85%
COc1ccc(NC(=O)c2cc(C)nc3c2c(C)nn3-c2cccc(Cl)c2C)c(OC)c1 | 85%
COc1cccc(NC(=O)CCc2nnc3n(CC(C)C)c(=O)c4ccccc4n23)c1 | 92%
COCCNC(=O)CCCn1c(SCC(=O)Nc2cccc(C)c2)nc2c(sc3ccccc32)c1=O | 86%
Cc1cc(Br)ccc1NC(=O)CN1C(=O)c2cccnc2Sc2ccccc21 | 85%
CC(C)CCOc1ccc(C2N=C(N)Nc3nc4ccccc4n32)cc1 (configuration not stated) | -15% (active)

SMILES | survival
Cc1ccc(NC(=O)COCc2cc(-c3cccs3)on2)cc1Cl | 65%
N#Cc1c(/N=C/c2ccc3c(c2)OCO3)oc(-c2ccccc2)c1-c1ccccc1 | 115%
COc1ccccc1NC(=O)Cn1nc2c3cc(F)ccc3n(Cc3cccc(C)c3)cc-2c1=O | -4% (active)
Cn1nc(-c2ccc(N3CCCCC3)c(NC(=O)c3ccc(Cl)cc3)c2)c2ccccc2c1=O | 80%
CCCCN1C(C(=O)c2ccccc2)=C(OC(C)=O)c2ccccc2S1(=O)=O | -2% (active)
O=C(CSc1nnc(-c2ccc(S(=O)(=O)N3CCCC3)cc2)n1CC1CCCO1)NC1CC1 (configuration not stated) | 108%
COc1ccc(NC(=O)c2ccc(-c3cccc(Cl)c3C)o2)cc1 | 44%
CCC(C)c1ccc(OCC(=O)Nc2cccc3ccc(C)nc23)cc1 (configuration not stated) | -12% (active)
CCc1ccc(NC(=O)C(CC)n2c(=O)c(C(F)(F)F)nc3ccccc32)cc1 (configuration not stated) | 81%
CCC(Sc1nc(-c2ccccc2F)nc2c1Cc1c(CO)cnc(C)c1O2)C(=O)Nc1cc(C)ccc1C (configuration not stated) | 87%
COc1ccc(NC(=O)c2cc3c(=O)n(Cc4cccnc4)ccc3nc2C)c(OC)c1 | 88%
Cc1ccc(-c2nc3sc(CCNS(=O)(=O)c4cc(F)ccc4F)c(C)n3n2)cc1 | -4% (active)
Cc1ccc(C)c(NC(=O)CCNS(=O)(=O)c2ccc3c(c2)CCCC(=O)N3)c1 | -6% (active)
COc1ccc(OC)c(CNC(=O)c2cc(=O)[nH]c3ccc(S(=O)(=O)N4CCCCC4C)cc23)c1 (configuration not stated) | 1% (active)
CCCc1nn2c(=O)cc(COC(=O)c3cccc(NC(=O)COc4ccc(F)cc4)c3)nc2s1 | 80%
O=C(Nc1ccc(NC(=O)C2CC23CCC3)cc1)C1CC12CCC2 (configuration not stated) | 118%
COc1cccc(NS(=O)(=O)c2ccc3[nH]cc(C(=O)NCCc4ccc(C)cc4)c(=O)c3c2)c1 | 124%
Cc1ccc(NC(=O)c2cc(S(=O)(=O)N3CCC4(CC3)OCCO4)ccc2F)cc1Cl | 87%
O=C(CSc1ncc2c(n1)-c1ccccc1N(Cc1ccc(F)cc1)S2(=O)=O)NCCc1ccccc1 | 73%
COCCN(Cc1ccc(C)c(Br)c1)S(=O)(=O)c1ccc2[nH]c(=O)ccc2c1 | -3% (active)
O=C(Nc1ccccc1NC(=O)c1cccs1)c1cccs1 | 111%
COc1ccc(Cn2c(=O)c3ccccc3n3c(-c4cccc(OC)c4OC)nnc23)cc1 | 87%
CCn1c(=O)cc(SCC(=O)NCc2ccc(F)cc2Cl)c2ccccc21 | 91%

SMILES | survival
CC(C)CNS(=O)(=O)c1ccc(S(=O)(=O)N2CCCN(Cc3ccccc3)C2)cc1 | 97%
O=C(Nc1cccc(C(F)(F)F)c1)N1CC2CCCN2c2ccccc21 (configuration not stated) | 55%
COc1cc(NS(=O)(=O)c2ccc3[nH]c4c(c3c2)CCCC4)cc(OC)c1OC | 129%
O=C(c1cc(-c2ccc(O)cc2)on1)N1CCN(c2ccccc2)CC1 | 51%
CCOCCCN(Cc1ccco1)C(=O)c1cc2c(s1)-c1c(C)cccc1OC2 | 12% (active)
COc1cccc(NC(=O)C2CCN(S(=O)(=O)c3ccc4[nH]c5c(c4c3)CCCCC5)CC2)c1 | 84%
COc1cccc(-c2cc(C(F)(F)F)nc(NCCc3ccccc3)n2)c1 | -7% (active)
COc1ccc(S(=O)(=O)N2CCN(Cc3ccc4c(c3)OCO4)CC2)cc1OC | 78%
COc1ccc(-n2c(-c3ccc(F)cc3)cn3c4c(=O)n(C)c(=O)n(C)c4nc23)cc1 | 63%
CCC(=O)N(CCC(c1ccccc1)c1ccc2c(c1)OCO2)Cc1ccc(OC(C)C)cc1 (configuration not stated) | 1% (active)
Cc1c(C(C)(C)C)sc(=N)n1C | 86%
O=S(=O)(c1ccccc1)c1nc(-c2ccc(F)cc2)oc1N1CCOCC1 | 73%
COC(=O)c1c(C)oc2ccc(N(C(=O)c3ccncc3)S(=O)(=O)c3cc(C)c(C)cc3C)cc12 | 77%
COc1ccccc1Cc1nc2ccccc2nc1SCC(=O)Nc1cc(Cl)ccc1OC | 89%
COc1ccc(CCC(=O)NCCc2csc(-c3ccc(C(F)(F)F)cc3)n2)cc1 | 80%
CCOC(=O)/C(C#N)=C/c1ccc(-c2ccccc2)o1 | 81%
Cc1ccccc1Cn1c2ccccc2c2cnn(CC(=O)NC3CCC(C)CC3)c(=O)c21 (configuration not stated) | 78%
CCOC(=O)Cc1ccc(NC(=O)N(C(C)C)C2CCN(C(C)=O)CC2)cc1 | 85%
CC(C)CC(=O)NCC(c1ccc2c(c1)OCO2)N1CCN(c2ccccc2)CC1 (configuration not stated) | 77%
Oc1c(C(Nc2ccccn2)c2ccccc2F)ccc2cccnc12 (configuration not stated) | 135%
COC(=O)c1ccc(NC(=O)CN2CCCN(Cc3ccc(Cl)cc3)S2(=O)=O)cc1 | 110%
O=C(NCc1ccccc1Cl)c1nnc(Cc2ccc(Cl)cc2)o1 | 85%
Cc1cc(C)nc(NS(=O)(=O)c2ccc(NC(=O)c3nc(SC(C)C)ncc3Cl)cc2)n1 | 79%
